# Gal4-VP16 FLuc = Gal4-VP16 reporter inhibition counter-screen. Drosophila S2 Gal4-VP16 UAS-luciferase, luminescence, 20 h. Potency, µM (titrated, usually from 53.6 µM), without a hit: at the highest dose activity, negative = inhibition, actives largely listed as inhibitors. hit rate 3.5% among 310,000;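 further: Gal4-VP16 expression switched on by copper sulfate through the metallothionein promoter; potency means the concentration at half of the fitted maximal effect; on the % scale 0 is the no-effect control and ±100 the full control effect; nearly all actives have a fitted effect of over 50% in size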
# p53 reactivation = mutant p53 re-activation in reporter cells | AID 504706 | Potency, µM (highest dose often 92.2 µM), for inactives: top-dose activity change, positive = activation, most hits filed as activators | hit rate 0.063% among 320,000 | H1299 p53-A138V BP100-luciferase reporter, luminescence, 24 h; further: potency means the concentration at half of the fitted maximal effect; % of control where 0% means no effect; nearly all actives have a fitted effect of over 45% in size
#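 H1299 (p53-null), stable ts p53-A138V + BP100-Luc; 1000 cells/well, Opti-MEM/10% FBS; cpd 4 pt, 1:5; 24 h, 37 deg C, 5% CO2; detection reagent 10 min RT; luminescence.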
# BRCA1 expr act = activators of BRCA1 expression | MCF7-BRCA1-FFLuc reporter, luminescence, 48 h; response scale: scaled: vehicle 0%, 10 µM genistein 100% | Potency, µM (titrated, usually from 46.1 µM), inactives show top-dose activation, actives largely listed as activators | hit rate 1.1% among 380,000; further: potency means the concentration at half of the fitted maximal effect; nearly all actives have a fitted effect of over 80% in size
#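 Luminescence from a BRCA1-driven firefly luciferase in MCF7 cells was read after 48 h compound exposure at 37 C. Data normalized against DMSO and a 10microM genistein activation control, then curve-fitted across the titration.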
# ELG1 repair inh = blocks ELG1-dependent DNA repair in HEK293T cells; AID 504467; HEK293T ELG1-luciferase reporter, luminescence, 16 h; DNA damage induced by 5-fluorouridine; Potency, µM (doses to about 46.1 µM), for the others: at the highest dose activity change, negative = inhibition, most hits filed as inhibitors; hit rate 2.3% among 330,000; further: potency means the concentration at half of the fitted maximal effect; on the % scale 0 is the no-effect control and ±100 the full control effect; nearly all actives have a fitted effect of over 55% in size
#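 HEK293T cells expressing luciferase-tagged ELG1 (2,000/well) received 5-Fluorouridine plus compound or DMSO for 16 hr at 37 °C. Luciferase was read by ONE-Glo luminescence after 30 min at room temperature.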
# Giardia killer = kills Giardia lamblia. Giardia lamblia trophozoite viability. activity change, % at 7.66 µM, hits read low. hit rate 0.15% among 340,000; in the data active means activity change below about -80%; inconclusive means between about -30% and that limit;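 further: parasites exposed to compound for two days anaerobically before the ATP read; on the % scale 0 is the no-effect control and ±100 the full control effect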
#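 Compounds were tested on trophozoites seeded at 100 cells/well and held 48 hrs at 37 deg C anaerobically. An ATP-based luminescent kit measured the remaining live cells.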
# RORg inh = blocks mouse ROR gamma transcriptional activity; P51450; Drosophila S2 Gal4-RORgamma UAS-luciferase reporter, 20 h; Potency, µM (highest dose often 53.6 µM), for the others: at the highest dose activity change, negative = inhibition, actives largely listed as inhibitors; hit rate 5.4% among 310,000; AID 2551; further: potency means the concentration at half of the fitted maximal effect; on the % scale 0 is the no-effect control and ±100 the full control effect; nearly all actives have a fitted effect of over 60% in size
# Target sequence (P51450 whole entry, looked up, the tested form may be a part): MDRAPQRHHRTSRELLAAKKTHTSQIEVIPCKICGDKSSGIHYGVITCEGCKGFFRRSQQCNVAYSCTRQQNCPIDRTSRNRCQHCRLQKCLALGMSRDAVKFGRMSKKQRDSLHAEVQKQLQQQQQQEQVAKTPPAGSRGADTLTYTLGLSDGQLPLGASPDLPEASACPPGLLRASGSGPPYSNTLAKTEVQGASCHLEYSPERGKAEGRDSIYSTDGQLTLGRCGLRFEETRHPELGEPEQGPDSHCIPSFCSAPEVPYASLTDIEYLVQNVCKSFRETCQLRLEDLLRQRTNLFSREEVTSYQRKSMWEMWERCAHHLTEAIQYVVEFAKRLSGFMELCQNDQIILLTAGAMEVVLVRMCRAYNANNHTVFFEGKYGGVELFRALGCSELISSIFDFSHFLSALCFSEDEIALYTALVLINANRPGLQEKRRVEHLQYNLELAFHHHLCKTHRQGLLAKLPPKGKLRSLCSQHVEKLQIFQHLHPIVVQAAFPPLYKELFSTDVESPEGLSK
#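 In this cell-based reporter format, copper sulfate (700 uM final) drives Gal4–ROR gamma fusion expression from a metallothionein promoter in Drosophila Schneider cells; compounds preincubated 1 hr, reporter read after 20 hr at ambient temperature.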
# * marks the source's active call; other numbers are inactive results; ? = inconclusive; . = not tested or not shown; [ ] = remark or other dose. An excerpt weighted towards active compounds, which were near 7.6% of everything screened. Unless noted, the call rests on the fitted dose curve; in most records, active means well fitted curve in the direction sought with a large enough effect; inconclusive means small, poorly fitted or top-dose-only effect, or another doubt; inactive means no such curve, though single readings can be large; an effect the other way counts as inactive or inconclusive.
SMILES,Gal4-VP16 FLuc,p53 reactivation,BRCA1 expr act,ELG1 repair inh,Giardia killer,RORg inh
COc1ccc(/C=C2\CCCc3c2nc2ccccc2c3C(=O)O)cc1OC,6.0%,3.4%,.,?,.,5.8%
O=C(Cc1ccccc1)Nc1ccc(NC(=O)c2ccccc2)nc1,6.8%,14.5%,12.6µM*,?,-13.3,?
Cc1ccc(NC(=S)N(CCCN2CCOCC2)Cc2cccs2)c(C)c1,?,-7.4%,-11.2%,11.9%,6.6,?
Cc1ccc(NC(=O)NC2CCCCC2)cc1Cl,-22.3%,.,5.01µM*,?,-8.8,?
S=C(Nc1ccccn1)NC1CCCCC1,5.01µM*,3.0%,-8.2%,?,-0.7,2µM*
O=C(Nc1ncc(Cc2cccc(Cl)c2)s1)c1ccc([N+](=O)[O-])cc1,2.82µM*,8.7%,-25.9%,-10.4%,-1.9,5.01µM*
O=C(COc1c(Br)cc(Br)c2cccnc12)N1CCc2ccccc2C1,7.94µM*,-1.9%,-2.7%,-2.7%,14.3,5.62µM*
COc1ccc(/C=C\C(=O)Nc2ccccc2C(=O)O)cc1OC,1.12µM*,.,.,.,.,?
Cc1ccc(Cl)cc1N1CCN(C(=O)c2ccccc2SCC(=O)N2CCCC2)CC1,.,-9.0%,-32.3%,-23.5%,-9.4,.
S=c1[nH]nc(-c2ccc(Cl)cc2Cl)n1-c1ccc2c(c1)OCCO2,-10.0%,1.5%,4.0%,6.4%,1.6,3.55µM*
CCOC(=O)c1sc2nc(C)nc(Nc3ccc(OC)cc3)c2c1C,-6.7%,6.0%,-37.4%,5.5%,5.3,1.5%
S=C(Nc1ccc(Cl)c(Cl)c1)NC1CCCCC1,5.62µM*,13.5%,-69.4%,?,22.2,2.51µM*
O=C(NCc1ccccc1CN1CCCCC1)c1ccc(Cl)cc1N1CCCC1=O,.,0.2%,-1.7%,8.5%,-4.7,.
CC1CC(C)(C)NC(=S)N1CCC(=O)N1CCN(c2ccccc2)CC1 (centres undefined),?,-4.1%,-10.5%,12.7%,13.4,7.94µM*
Cc1cc(C(=O)COC(=O)c2cc(Cl)ccc2N)c(C)n1Cc1ccco1,16.8%,?,2.82µM*,?,0.2,24.2%
COc1ccc(-c2cc(C(=O)NCCCN3CCCC3=O)c3ccccc3n2)cc1,.,-1.2%,1.9%,?,38.2,.
CC(OC(=O)CSc1ccccc1)C(=O)NC1CCCCC1C (centres undefined),.,-3.5%,-12.4%,12.6%,14.6,.
CC1CCN(c2ccc(-c3cccc(NC(=O)C(F)(F)F)c3)nn2)CC1,2.82µM*,-30.7%,-22.1%,?,-84.4*,?
CNC(=S)N/N=C/c1ccccc1Cl,5.62µM*,8.6%,36.0%,?,5.6,3.98µM*
Cc1c(/C=N/NC(N)=O)c2ccccn2c1C(=O)c1ccc(F)cc1,-13.3%,1.8%,-33.8%,-18.5%,-3.7,2.2%
CC1(C)Cc2c(c(-c3ccco3)nc3sc4c(NCCCO)ncnc4c23)CO1,-4.3%,-10.0%,-38.5%,13µM*,-8.4,-8.9%
Cn1c(SCc2ccccc2Cl)nc2ccccc21,-8.3%,?,?,?,6.1,?
COc1ccc(N2CCN(C(=S)Nc3ccc(C)cc3C)CC2)cc1,-16.9%,3.7%,8.5%,1.6%,-1.8,-13.8%
N#C/C(=C(/O)CN1C(=O)c2ccccc2C1=O)c1nc2ccccc2[nH]1,?,3.7%,-6.9%,1.9%,20.8,11.2µM*
O=S(=O)(Nc1nc2ccccc2nc1N1CCc2ccccc2C1)c1ccc(Cl)cc1,?,9.9%,-64.8%,?,20.9,33.3%[10 µM]
O=S(=O)(/C(=C/c1ccc(C(F)(F)F)cc1)c1nc2ccccc2[nH]1)c1ccccc1,5.62µM*,-33.8%,-84.7%,16.4µM*,-18.4,14.1µM*
N[C@@H](CCCCNC(=O)CCCC[C@@H]1SC[C@H]2NC(=O)N[C@H]12)C(=O)O,-7.2%,.,.,.,.,8.9%

# Compound activity (PubChem BioAssay)
